# Experimental data reported in PubChem BioAssay AID1159580 (chemical genetic matrix, 2015).
# Screen size: about 5,500 compounds; about 2,000 (36%) were called active. Inconclusive results (about 18%) are left out. The list shows a part of the results. Unmarked numbers belong to inactive results. Rule as the data show it: active = normalized growth mostly below about 0.91 (no sharp cut-off); inconclusive = no clear call, values can overlap the other calls; inactive = mostly above about 0.92.
# Assay: chemical genetic growth profiling, strain panel (AID 1159580);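 also: tested at 20 µM; growth read once vehicle control cultures reached saturation at 30 °C; 1 = growth at the plate median or of vehicle wells; lower values mean less growth of the strain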
# Conditions: growth OD
smiles,measurement,setting,value
COc1c(C)c2c(c(O)c1C/C=C(\C)CCC(=O)O)C(=O)OC2,normalized growth,"S. cerevisiae deletion strains, locus YKL009W, strain mrt4, stronger effect = lower value",0.561 (active)
same,normalized growth,"S. cerevisiae deletion strains, locus YKL068W, stronger effect = lower value",0.72 (active)
same,normalized growth,"S. cerevisiae deletion strains, locus YKL085W, strain MDH1 (second series), stronger effect = lower value",0.279 (active)
same,normalized growth,"S. cerevisiae deletion strains, locus YKL085W, strain MDH1, stronger effect = lower value",0.279 (active)
same,normalized growth,"S. cerevisiae deletion strains, locus YKL160W, strain elf1, stronger effect = lower value",0.596 (active)
same,normalized growth,"S. cerevisiae deletion strains, locus YKL190W, strain CNB1, stronger effect = lower value",0.921
same,normalized growth,"S. cerevisiae deletion strains, locus YKR001C, strain vps1, stronger effect = lower value",0.493 (active)
same,normalized growth,"S. cerevisiae deletion strains, locus YKR026C, strain gcn3, stronger effect = lower value",0.648 (active)
same,normalized growth,"S. cerevisiae deletion strains, locus YKR091W, strain srl3, stronger effect = lower value",0.763 (active)
same,normalized growth,"S. cerevisiae deletion strains, locus YLL001W, strain dnm1, stronger effect = lower value",0.398 (active)
same,normalized growth,"S. cerevisiae deletion strains, locus YLL026W, stronger effect = lower value",0.533 (active)
same,normalized growth,"S. cerevisiae deletion strains, locus YLL041C, strain sdh2, stronger effect = lower value",0.822 (active)
same,normalized growth,"S. cerevisiae deletion strains, locus YLR027C, strain aat2, stronger effect = lower value",0.514 (active)
same,normalized growth,"S. cerevisiae deletion strains, locus YLR039C, strain RIC1, stronger effect = lower value",0.504 (active)
same,normalized growth,"S. cerevisiae deletion strains, locus YLR058C, strain SHM2, stronger effect = lower value",0.844 (active)
same,normalized growth,"S. cerevisiae deletion strains, locus YLR102C, strain apc9, stronger effect = lower value",0.813 (active)
same,normalized growth,"S. cerevisiae deletion strains, locus YLR113W, strain HOG1, stronger effect = lower value",0.189 (active)
same,normalized growth,"S. cerevisiae deletion strains, locus YLR221C, strain rsa3, stronger effect = lower value",0.376 (active)
same,normalized growth,"S. cerevisiae deletion strains, locus YLR258W, strain gsy2, stronger effect = lower value",0.532 (active)
same,normalized growth,"S. cerevisiae deletion strains, locus YLR262C, strain YPT6 (second series), stronger effect = lower value",0.415 (active)
same,normalized growth,"S. cerevisiae deletion strains, locus YLR262C, strain YPT6, stronger effect = lower value",0.467 (active)
same,normalized growth,"S. cerevisiae deletion strains, locus YLR268W, strain sec22, stronger effect = lower value",0.612 (active)
same,normalized growth,"S. cerevisiae deletion strains, locus YLR320W, strain mms22, stronger effect = lower value",0.443 (active)
same,normalized growth,"S. cerevisiae deletion strains, locus YLR330W, strain CHS5, stronger effect = lower value",0.878 (active)
same,normalized growth,"S. cerevisiae deletion strains, locus YLR342W, strain FKS1 (second series), stronger effect = lower value",0.669 (active)
same,normalized growth,"S. cerevisiae deletion strains, locus YLR342W, strain FKS1, stronger effect = lower value",0.442 (active)
same,normalized growth,"S. cerevisiae deletion strains, locus YLR357W, strain rsc2, stronger effect = lower value",0.779 (active)
same,normalized growth,"S. cerevisiae deletion strains, locus YLR370C, strain arc18, stronger effect = lower value",0.435 (active)
same,normalized growth,"S. cerevisiae deletion strains, locus YLR371W, strain rom2, stronger effect = lower value",0.955
same,normalized growth,"S. cerevisiae deletion strains, locus YLR384C, strain iki3, stronger effect = lower value",0.983
same,normalized growth,"S. cerevisiae deletion strains, locus YLR418C, strain cdc73, stronger effect = lower value",0.816 (active)
same,normalized growth,"S. cerevisiae deletion strains, locus YML016C, strain PPZ1, stronger effect = lower value",0.992
same,normalized growth,"S. cerevisiae deletion strains, locus YML032C, strain rad52, stronger effect = lower value",0.626 (active)
same,normalized growth,"S. cerevisiae deletion strains, locus YML120C, strain ndi1, stronger effect = lower value",0.406 (active)
same,normalized growth,"S. cerevisiae deletion strains, locus YML124C, strain tub3, stronger effect = lower value",0.737 (active)
same,normalized growth,"S. cerevisiae deletion strains, locus YMR058W, strain fet3, stronger effect = lower value",0.587 (active)
same,normalized growth,"S. cerevisiae deletion strains, locus YMR078C, strain ctf18, stronger effect = lower value",0.843 (active)
same,normalized growth,"S. cerevisiae deletion strains, locus YMR125W, strain sto1, stronger effect = lower value",0.635 (active)
same,normalized growth,"S. cerevisiae deletion strains, locus YMR129W, stronger effect = lower value",0.571 (active)
same,normalized growth,"S. cerevisiae deletion strains, locus YMR205C, strain PFK2, stronger effect = lower value",0.497 (active)
same,normalized growth,"S. cerevisiae deletion strains, locus YMR223W, strain ubp8, stronger effect = lower value",0.732 (active)
same,normalized growth,"S. cerevisiae deletion strains, locus YMR231W, strain pep5, stronger effect = lower value",0.358 (active)
same,normalized growth,"S. cerevisiae deletion strains, locus YMR263W, strain SAP30, stronger effect = lower value",0.765 (active)
same,normalized growth,"S. cerevisiae deletion strains, locus YMR307W, strain GAS1, stronger effect = lower value",0.8
same,normalized growth,"S. cerevisiae deletion strains, locus YNL067W, strain RPL9B, stronger effect = lower value",0.782 (active)
same,normalized growth,"S. cerevisiae deletion strains, locus YNL071W, strain lat1, stronger effect = lower value",0.531 (active)
same,normalized growth,"S. cerevisiae deletion strains, locus YNL128W, strain TEP1, stronger effect = lower value",0.868
same,normalized growth,"S. cerevisiae deletion strains, locus YNL153C, strain GIM3, stronger effect = lower value",0.811 (active)
same,normalized growth,"S. cerevisiae deletion strains, locus YNL183C, strain NPR1, stronger effect = lower value",0.0633 (active)
same,normalized growth,"S. cerevisiae deletion strains, locus YNL209W, strain ssb2, stronger effect = lower value",0.653 (active)
same,normalized growth,"S. cerevisiae deletion strains, locus YNL233W, strain BNI4, stronger effect = lower value",0.777 (active)
same,normalized growth,"S. cerevisiae deletion strains, locus YNL248C, strain rpa49, stronger effect = lower value",0.417 (active)
same,normalized growth,"S. cerevisiae deletion strains, locus YNL250W, strain rad50, stronger effect = lower value",0.39 (active)
same,normalized growth,"S. cerevisiae deletion strains, locus YNL271C, strain bni1, stronger effect = lower value",0.335 (active)
same,normalized growth,"S. cerevisiae deletion strains, locus YNL298W, strain CLA4, stronger effect = lower value",0.328 (active)
same,normalized growth,"S. cerevisiae deletion strains, locus YNL307C, strain MCK1, stronger effect = lower value",0.295 (active)
same,normalized growth,"S. cerevisiae deletion strains, locus YNL322C, strain KRE1 (second series), stronger effect = lower value",0.507 (active)
same,normalized growth,"S. cerevisiae deletion strains, locus YNL322C, strain KRE1, stronger effect = lower value",0.877 (active)
same,normalized growth,"S. cerevisiae deletion strains, locus YNR049C, strain mso1, stronger effect = lower value",0.607 (active)
same,normalized growth,"S. cerevisiae deletion strains, locus YNR052C, strain pop2, stronger effect = lower value",0.75 (active)
same,normalized growth,"S. cerevisiae deletion strains, locus YOL006C, strain TOP1, stronger effect = lower value",0.934
same,normalized growth,"S. cerevisiae deletion strains, locus YOL012C, strain htz1",0.529
same,normalized growth,"S. cerevisiae deletion strains, locus YOL147C, strain pex11, stronger effect = lower value",0.675 (active)
same,normalized growth,"S. cerevisiae deletion strains, locus YOR001W, strain rrp6, stronger effect = lower value",0.582 (active)
same,normalized growth,"S. cerevisiae deletion strains, locus YOR061W, strain CKA2, stronger effect = lower value",0.945
same,normalized growth,"S. cerevisiae deletion strains, locus YOR069W, strain VPS5, stronger effect = lower value",0.911 (active)
same,normalized growth,"S. cerevisiae deletion strains, locus YOR070C, strain gyp1, stronger effect = lower value",0.583 (active)
same,normalized growth,"S. cerevisiae deletion strains, locus YOR080W, strain dia2, stronger effect = lower value",0.841 (active)
same,normalized growth,"S. cerevisiae deletion strains, locus YOR083W, strain WHI5, stronger effect = lower value",0.581 (active)
same,normalized growth,"S. cerevisiae deletion strains, locus YOR106W, strain vam3, stronger effect = lower value",0.442 (active)
same,normalized growth,"S. cerevisiae deletion strains, locus YOR136W, strain idh2, stronger effect = lower value",0.922
same,normalized growth,"S. cerevisiae deletion strains, locus YOR144C, strain elg1, stronger effect = lower value",0.681 (active)
same,normalized growth,"S. cerevisiae deletion strains, locus YOR184W, strain ser1, stronger effect = lower value",0.345 (active)
same,normalized growth,"S. cerevisiae deletion strains, locus YOR231W, strain MKK1, stronger effect = lower value",0.171 (active)
same,normalized growth,"S. cerevisiae deletion strains, locus YOR265W, strain rbl2, stronger effect = lower value",0.691 (active)
same,normalized growth,"S. cerevisiae deletion strains, locus YOR270C, strain vph1, stronger effect = lower value",0.298 (active)
same,normalized growth,"S. cerevisiae deletion strains, locus YOR290C, strain snf2, stronger effect = lower value",0.359 (active)
same,normalized growth,"S. cerevisiae deletion strains, locus YOR316C, strain cot1, stronger effect = lower value",0.82 (active)
same,normalized growth,"S. cerevisiae deletion strains, locus YPL051W, strain arl3, stronger effect = lower value",0.552 (active)
same,normalized growth,"S. cerevisiae deletion strains, locus YPL055C, strain LGE1, stronger effect = lower value",0.589 (active)
same,normalized growth,"S. cerevisiae deletion strains, locus YPL078C, strain atp4, stronger effect = lower value",0.485 (active)
same,normalized growth,"S. cerevisiae deletion strains, locus YPL106C, strain sse1, stronger effect = lower value",0.661 (active)
same,normalized growth,"S. cerevisiae deletion strains, locus YPL240C, strain hsp82, stronger effect = lower value",0.568 (active)
same,normalized growth,"S. cerevisiae deletion strains, locus YPL241C, strain CIN2, stronger effect = lower value",0.967
same,normalized growth,"S. cerevisiae deletion strains, locus YPL256C, strain CLN2, stronger effect = lower value",0.18 (active)
same,normalized growth,"S. cerevisiae deletion strains, locus YPR119W, strain clb2, stronger effect = lower value",0.815 (active)
same,normalized growth,"S. cerevisiae deletion strains, locus YPR141C, strain kar3, stronger effect = lower value",0.575 (active)
same,normalized growth,"S. cerevisiae deletion strains, locus YPR163C, strain tif3, stronger effect = lower value",0.547 (active)
same,normalized growth,"S. cerevisiae deletion strains, locus YPR167C, strain met16, stronger effect = lower value",0.739 (active)
same,normalized growth,"S. cerevisiae deletion strains, strain wtn01, stronger effect = lower value",0.684 (active)
same,normalized growth,"S. cerevisiae strains, strain wild type, stronger effect = lower value",0.819 (active)
